Among all 380,000 compounds or so, about 25 (0.007%) were called active. The call rests on the fitted dose curve; in most records, active means well fitted activation curve with a large enough effect; inconclusive means small, poorly fitted or top-dose-only effect; inactive means no such curve, though single readings can be large or run the other way. Not all results are given here.
target: Glucagon-like peptide 1 receptor (Homo sapiens) (UniProt P43220); assay: qHTS of GLP-1 Receptor Agonists; conditions: HEK293 GLP-1R CRE-luciferase, luminescence, 4-6 h, cells express a hypersensitive GLP-1R form; series mostly up to 45.6 µM; activation: at the top concentration; further: % of control where 0% means no effect
Sequence (P43220 whole entry, looked up): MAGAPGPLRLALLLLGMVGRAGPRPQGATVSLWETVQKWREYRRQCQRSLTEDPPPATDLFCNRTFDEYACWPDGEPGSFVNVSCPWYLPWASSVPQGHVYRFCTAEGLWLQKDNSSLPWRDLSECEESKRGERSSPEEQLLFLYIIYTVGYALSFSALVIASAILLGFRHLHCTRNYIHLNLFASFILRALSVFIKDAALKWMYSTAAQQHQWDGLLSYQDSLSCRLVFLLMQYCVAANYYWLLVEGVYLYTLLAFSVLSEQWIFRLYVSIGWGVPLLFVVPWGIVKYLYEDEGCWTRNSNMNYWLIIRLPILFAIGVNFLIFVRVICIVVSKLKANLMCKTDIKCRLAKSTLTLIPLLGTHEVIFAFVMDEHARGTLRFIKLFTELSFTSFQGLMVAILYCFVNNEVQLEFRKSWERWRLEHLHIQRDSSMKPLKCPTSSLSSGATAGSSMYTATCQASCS
Text: The overall goal of this project was to develop a novel assay for discovering small molecule ligands for class B1 G protein-coupled receptors (GPCRs). Very few agonists (or inverse agonists) with generally weak activity for this entire group of physiologically important receptors are known to date. To establish proof-of-principle that this critical bottleneck can be overcome with a suitable screening approach, our studies focused on the class B1 receptor for glucagon-like peptide-1 (GLP-1R), a potential therapeutic target for diabetes and neurodegenerative disease.
The assay was developed in a "mix and measure" format using a cell-based functional readout. Toward this goal, stably transfected HEK293 cell clones were established that co-express (i) a cAMP-responsive luciferase reporter gene, and (ii) GLP-1Rs that upon ligand interaction either stimulate (agonists) or inhibit (inverse agonists) luciferase activity. In different cell lines to be used for screening, expressed GLP-1Rs are specifically optimized for high sensitivity detection of either weak agonists (hypersensitive receptor) or inverse agonists (constitutively active receptor mutant). In addition, control cell lines were developed that express either the cAMP-responsive reporter gene without recombinant GLP-1Rs (enabling initial exclusion of GLP-1R independent effects of candidate probes), or the reporter gene together with wild type GLP-1Rs (for confirmation of probe activity at this receptor), or the reporter gene in combination with the constitutively active orphan receptor GPR119 (enabling initial exclusion of GLP-1R independent inhibitory effects of candidate inverse agonists).
To that end, this assay was optimized for 1536-well format and screened against the MLSMR.
NIH Molecular Libraries Probe Production Network [MLPCN]
NIH Chemical Genomics Center [NCGC]
PI Name: Martin Beinborn, Tufts Medical Center
In a white solid 1536-well plate, 6 uL of cells are dispensed in DMEM without phenol red, 10% Nu serum, and 1% pen-strep medium. The plates are then incubated for 12 hours at 37 deg C at 5% CO2 before 23 nL of compounds are added. After a 4-6 hr incubation at37 deg C and 5% CO2, 3 uL of detection reagent are added and after a 12 min incubation at RT, a luminescent read is obtained on the ViewLux.

activation, inactive:
CC1=Nc2cc(C(=O)N3CCC(C)CC3)ccc2Sc2ccc(Cl)cc21 0.558%
Cc1cn([C@H]2CC(F)[C@@H](CO)O2)c(=O)[nH]c1=O (some centres not stated) 7%
Cc1cccc(-n2c(=O)c3c(c4cc(C)ccc4n3C)n(CC(=O)Nc3ccccc3Cl)c2=O)c1 0.522%
O=C(O)CCCCC(=O)O -6.16%
Cc1ccc(CCNC(=O)Cn2c(-c3cccs3)cc3cc(F)ccc32)cc1 -0.201%
CC(C)(O)c1ccccc1CC[C@H](SCC1(CC(=O)O)CC1)c1cccc(/C=C/c2ccc3ccc(Cl)cc3n2)c1 5.38%
CO/N=C(\C(=O)N[C@@H]1C(=O)N2C(C(=O)O)=C(Cn3nnc(C)n3)CS[C@H]12)c1csc(N)n1 -4.78%
COc1ccc(CCNC(=O)CCCCn2c(=O)c3ccccc3n(Cc3ccccc3C)c2=O)cc1OC 12.4%
CCOc1ccc(CNCCSc2nnnn2C)cc1 -0.857%
CC(O)COc1ccccc1 (configuration not stated) -2.13%
Cc1ccc(C(=O)Nc2ccc(OCc3cc(=O)n4c5c(sc4n3)CCCC5)cc2)cc1 -0.745%
COc1cc([C@@H]2c3cc4c(cc3[C@@H](O[C@@H]3O[C@@H]5CO[C@@H](C)O[C@H]5[C@H](O)[C@H]3O)[C@H]3COC(=O)[C@H]23)OCO4)cc(OC)c1OP(=O)(O)O -0.904%
Cn1c(=O)c2c(nc(NCCc3ccccc3)n2Cc2ccccc2Br)n(C)c1=O 1.23%
COc1ccccc1-c1ccnc2[nH]n(-c3ccccc3)c(=O)c12 0.335%
CN(C)CCCn1c(-c2ccc(Cl)cc2)csc1=Nc1ccccc1 15.8%
COc1cc(C[C@H]2NCCc3cc(O)c(O)cc32)cc(OC)c1OC 25.4%
O=C(Nc1cccc2cccnc12)c1cccc2c(Br)cccc12 0.0139%
COc1ccc(CCNC(=O)CCc2c(C)nc3c(c(C)nn3-c3ccc(C)c(C)c3)c2C)c(OC)c1OC -0.6%
CCn1cc(C(=O)OCC(=O)Nc2cc(C)cc(C)c2)c(=O)c2ccc(C)nc21 -2.48%
CN(CC(=O)Nc1ccccc1F)S(=O)(=O)c1ccc2c(c1)c(=O)n(C)c(=O)n2C -1.36%
Cc1c(O)cc2c(c1C)O[C@](C)(CCC[C@H](C)CCC[C@H](C)CCCC(C)C)CC2 7.18%
COc1ccc(C2(C#N)CCC(C(=O)O)CC2)cc1OC1CCCC1 (configuration not stated) -2.56%
Cc1ccc(NC(=O)c2oc3ccccc3c2NC(=O)Cc2cccs2)cc1 0.593%
NNc1nnc(NN)c2ccccc12 12.5%
O=C(C1CCCN(S(=O)(=O)c2cccc3nonc23)C1)N1CCN(c2ccccc2F)CC1 (configuration not stated) -1.48%
COc1cccc(NC(=O)N(Cc2cn(C)c3ccccc23)C2CCCCCC2)c1 -6.68%
COc1ccc2[nH]c3c(c2c1)CCN(C(=O)CCC1CCCC1)C3c1ccc(F)cc1 (configuration not stated) 0.944%
Nc1ccccc1N 1.01% [at 96 µM]
NNc1nnc(Cc2ccncc2)c2ccccc12 -3.34%
CC(=O)OCC(=O)[C@@]1(O)CC[C@@H]2[C@H]3CCC4=CC(=O)C=C[C@]4(C)[C@]3(F)[C@@H](O)C[C@@]21C -1.89% [at 19.8 µM]
CCC(CC)C(=O)N1CCc2cc(OC)c(OC)cc2C1COc1ccc(F)cc1 (configuration not stated) 18.6%
CCC[C@H]1C(=O)N2C(N(C)C)=Nc3ccc(C)cc3N2C1=O 2.77% [at 19.8 µM]
C=C1C(=CC=C2CCC[C@@]3(C)[C@@H]2CC[C@H]3[C@H](C)CCCC(C)C)C[C@@H](O)C[C@@H]1O 7.68%
O=C1C(c2[nH]c3ccccc3c2O)=Nc2ccccc21 17.2%
CC(=O)OC[C@H]1O[C@@H](O[C@H]2[C@H](O)[C@@H](OC(=O)c3ccccc3C(=O)O)[C@H](O)O[C@@H]2COC(C)=O)[C@H](O)[C@@H](OC(=O)c2ccccc2C(=O)O)[C@@H]1O 5.47%
COc1ccc(CNC(=O)c2cc3cccc(OC)c3oc2=O)cc1 -5.88%
O=C(C1CC1)N1CCc2cc(Br)cc(S(=O)(=O)N3CCN(c4ccccc4F)CC3)c21 0.0455%
O=C(O)CCC(=O)O -1.33%
COc1ccc(OC)c([C@H](O)CNC(=O)CN)c1 1.93% [at 19.8 µM]
O=C(NC1CCCCC1)c1ccc2c(c1)N(Cc1ccc(Cl)cc1)C(=O)c1ccccc1S2=O (configuration not stated) -3.48%
Cc1ccc(C)c(CN2C(=O)c3ccccc3S(=O)c3ccc(C(=O)N4CCOCC4)cc32)c1 (configuration not stated) -0.515%
COc1ccc(S(=O)(=O)NCCSc2nnnn2-c2ccccc2)cc1 0.741%
CC(=O)OC1C([N+]2(C)CCCCC2)C[C@H]2C3CC[C@H]4C[C@H](OC(C)=O)C([N+]5(C)CCCCC5)CC4(C)C3CCC12C (some centres not stated) -1.14%
CCOC(=O)Cc1cccc(-c2cc(CCCCCCc3ccc(O[C@H]4O[C@H](COC(C)=O)[C@@H](OC(C)=O)[C@H](OC(C)=O)[C@@H]4OC(C)=O)c(-c4cccc(CC(=O)OCC)c4)c3)ccc2O[C@H]2O[C@H](COC(C)=O)[C@@H](OC(C)=O)[C@H](OC(C)=O)[C@@H]2OC(C)=O)c1 2.49%
O=C(CCn1c(=O)c2ccccc2n(Cc2ccc(Cl)cc2)c1=O)NCc1ccc2c(c1)OCO2 -0.608%
COc1ccc(-c2nc3ccccc3s2)cc1NC(=O)COc1ccccc1C 5.28%
CSc1ccc(C2C(C(=O)Nc3ccccc3)=C(C)Nc3nc4ccccc4n32)cc1 (configuration not stated) 5.83%
O=C(O)[C@@H](S)[C@H](S)C(=O)O -4.55%
CCC(C)C1OC2(C=CC1C)CC1CC(C/C=C(/C)C(OC3CC(OC)C(OC4CC(OC)C(NC(C)=O)C(C)O4)C(C)O3)C(C)/C=C\C=C3\COC4C(O)C(C)=CC(C(=O)O1)C34O)O2 (configuration not stated) -1.5%
CCc1nc2onc(C)c2c(=O)n1CC(=O)O -2.43%
CC1=C(C(=O)OCC2CCCCC2)C(c2c(F)cccc2Cl)CC(=O)N1 (configuration not stated) 0.542%
CCCCCn1c(CCNC(=O)c2ccc(F)cc2)nc2ccccc21 -6.1%
O=c1cc2nc(-c3ccccc3)nc(SCCOc3ccc(Cl)cc3)n2[nH]1 0.394%
C[C@H]1C[C@H]2[C@@H]3CCC4=CC(=O)C=C[C@]4(C)[C@@H]3C(=O)C[C@]2(C)[C@@]1(O)C(=O)CO 8.98%
COc1cc2c(cc1OC)CC(=O)N(CCCN(C)C[C@H]1Cc3cc(OC)c(OC)cc31)CC2 -1.07%
COc1cccc(CNC(=O)c2ccc3c(Cl)c4c(nc3c2)CCCC4)c1 -2.18%
COc1cccc(C(=O)NC2(C(F)(F)F)C(=O)Nc3c2c(=O)[nH]c(=O)n3-c2ccc(C)cc2)c1 (configuration not stated) -1.9%
Cc1ccc(C)c(N2CCN(C(=O)CN3C(=O)COc4ccc(S(=O)(=O)N5CCCCCC5)cc43)CC2)c1 0.958%
CCn1cc(C(=O)N(C)Cc2ccccc2)c(=O)c2cc(S(=O)(=O)N3CCCCCC3)ccc21 1.72%
Cc1cccc(Cc2c(C)nc3nc(SCc4ccccc4Cl)nn3c2C)c1 -0.0641%
Oc1ccccc1-c1nc2ccc(Cl)cn2c1Nc1ccc2c(c1)OCCO2 0.836%
COc1cc(C(=O)Nc2ccc(OCc3cc(=O)n4cc(C)sc4n3)cc2)cc(OC)c1OC 0.983%
COc1ccc(NC(=O)C2CCCN(S(=O)(=O)c3cccc4nonc34)C2)cc1Cl (configuration not stated) 1.17%
CCC(C)[C@@H](N)C(=O)O (some centres not stated) -4.44%
CCCc1c2oc(C(=O)O)cc(=O)c2cc2c(=O)cc(C(=O)O)n(CC)c12 2.28%
CCCCCCCCCCCCCCCCO 7.22%
O=S(O)CNc1ccc(S(=O)(=O)c2ccc(NCS(=O)O)cc2)cc1 -1.51%
CCCN(CC)[C@@H](CC)C(=O)Nc1c(C)cccc1C 12.7%
CN1CC(O)c2cc(N=NC(N)=O)c(O)cc21 (configuration not stated) 4.42%
O=C(Cn1nc(C(F)(F)F)c2c1CCCC2)Nc1ccc(Cl)cc1 -5.59%
CCOc1ccc(OCC)c(NC(=O)CN(c2ccc(C)cc2)S(=O)(=O)c2c(C)n[nH]c2C)c1 -3.92%
CCOC(=O)c1ccc(NC2=CC(c3ccc(OCC)cc3)N(c3ccc(C(=O)OCC)cc3)C2=O)cc1 (configuration not stated) 6.97%
CN(Cc1ccccc1)c1ncnc2onc(-c3ccc(F)cc3)c12 19.7%
O=C(Nc1ccc(O)cc1)c1ccccc1O -6.64%
O=P(O)(O)OC[C@H](O)CO 3.23%
COc1cccc(NC(=O)C2CCN(c3cc(C)nc4c(-c5ccc(Cl)cc5)c(C)nn34)CC2)c1 1.15%
COC(=O)CC1Oc2ccccc2-n2cc(-c3ccccc3)nc21 (configuration not stated) 1.91%
CCOC(=O)c1cccc(NS(=O)(=O)c2cn(C)c(C)n2)c1 7.08%
CCOc1ccc(N(CC)C(=O)C2CCN(S(=O)(=O)c3cccc4nonc34)CC2)cc1 0.873%
COc1ccnc(C[S@@](=O)[C@@H]2Nc3ccc(OC(F)F)cc3N2)c1OC 7.88%
O=C(Nc1c(-c2ccc(F)cc2)nc2ccccn12)c1cccc(F)c1 0.824%
CC1(C)OC2CO[C@]3(COS(N)(=O)=O)OC(C)(C)OC3C2O1 (some centres not stated) 10.6%
COC(=O)c1scc(-c2ccccc2)c1S(=O)(=O)Nc1ccccc1 -3.22%
COc1ccc(C)cc1NC(=O)C(=O)NCCc1sc(-c2cccc(C)c2)nc1C 14.1%
COc1ccc(-c2noc(CCC(=O)N(C)c3ccccc3C)n2)cc1 -0.858%
C/C=C/C=N/NC(=O)c1ccncc1 0.223%
COc1ccc2cc(CNc3ccc(OC)c(OC)c3)c(=O)n(CC(=O)Nc3ccccc3F)c2c1 -0.472%
COc1cc2[nH]c(C)c(CCN3CCN(c4ccccc4)CC3)c2cc1OC 1.59%
COC(=O)C1=C(c2ccccc2)c2ccccc2S(=O)(=O)N1CC(=O)Nc1ccccc1C(F)(F)F -1.05%
COc1cc(C(CC(=O)NCCC(C)C)N2Cc3ccccc3C2=O)cc(OC)c1OC (configuration not stated) -3.2%
CC1(C)[C@H](O[C@H]2O[C@H](C(=O)O)[C@@H](O)[C@H](O)[C@H]2O[C@@H]2O[C@H](C(=O)O)[C@@H](O)[C@H](O)[C@H]2O)CC[C@@]2(C)[C@H]1CC[C@]1(C)[C@H]2C(=O)C=C2[C@H]3C[C@@](C)(C(=O)O)CC[C@]3(C)CC[C@]21C -3.71%

outcome, inactive:
CC1(C)OC[C@@H](COC(=O)CCc2ccc(OC[C@@H](O)CNCCNC(=O)N3CCOCC3)cc2)O1
